“And” between values parts separate entries of the source, which are not always exact repeats. Equal values may be shown once. Records with an inconclusive call do not appear. The source made the active and inactive calls. Unless noted, how the calls were made is not given here.
Assays:
[1] = qHTS profiling of the MIPE4 collection as inhibitors of Plasmodium falciparum (3D7) proliferation (AID 743344);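 further: scaled between DMSO vehicle wells and 0.29 µM artemisinin as full inhibition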; settings: P. falciparum 3D7 in erythrocytes, SYBR Green DNA fluorescence, 72 h; at 28.5 µM unless noted
In short: (§1)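 Erythrocytes infected with P. falciparum (0.3% parasitemia, 2.5% hematocrit) incubated with compounds 72 h at 37 C, 5% CO2. Lysis with saponin/Triton buffer containing SYBR Green I, overnight at room temperature in the dark; DNA fluorescence (485/535 nm) normalised to 0.29 uM artemisinin and DMSO.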

[2] = qHTS profiling of the MIPE4 collection as inhibitors of Plasmodium falciparum (DD2) proliferation (AID 743345); settings: P. falciparum Dd2 in erythrocytes, SYBR Green DNA, 72 h; at 28.5 µM unless noted
In short: as §1

[3] = qHTS profiling of the MIPE4 collection as inhibitors of Plasmodium falciparum (DD2) proliferation (Rep 2) (AID 743346); settings: P. falciparum Dd2 in erythrocytes, SYBR Green DNA, 72 h; at 28.5 µM unless noted
In short: as §1

[4] = qHTS profiling of the MIPE4 collection as inhibitors of Plasmodium falciparum (HB3) proliferation (AID 743347);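 further: plate controls were DMSO vehicle wells for no effect and artemisinin wells for full effect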; settings: P. falciparum HB3 in erythrocytes, SYBR Green DNA, 72 h; at 28.5 µM unless noted
In short: as §1

[5] = High-throughput drug toxicity screening in the BPDCN cell line Gen2.2 (AID 1224824); settings: Gen2.2 BPDCN cells; at 45.8 µM (top of the series) unless noted;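 further: cells exposed to compounds for 48 h before reading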
In short: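 Seed 500 exponentially growing Gen2.2 cells/well; add compounds by pin tool; incubate 48 h, 37 °C, 5% CO2; add CellTiter-Glo, 15 min RT; read luminescence. % activity vs DMSO (100%) and bortezomib (0%).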

[6] = High-throughput drug toxicity screening in the BPDCN cell line Cal-1 (AID 1224825); settings: Cal-1 BPDCN cell viability, qHTS; at 45.8 µM (top of the series) unless noted
In short: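 500 Cal-1 cells/well, RPMI + glutamine + 10% FBS (phenol red-free); cpd added by pin tool; 48 h, 37C, 5% CO2; CTG 15 min RT, lumi read. Normalised: DMSO 100%, bortezomib 9.2 uM 0%.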

[7] = qHTS assay for measurement of the activity of small molecule inhibitors on Zika virus induced Caspase-3 activity in human iPSC derived neural progenitor cells (hNPCs) (AID 1224857; active means well fitted curve in the direction sought with a large enough effect; an effect the other way counts as inactive or inconclusive; further: nearly all actives have a fitted effect of over 65% in size; further: potency means the concentration at half of the fitted maximal effect)
In short: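 Quantitative HTS format: human iPSC neural progenitors, 1 h compound pretreatment, ZIKV 2 FFU/cell for 6 h at 37 C. Percent inhibition derived from luminescent caspase-3/7 signal between uninfected and infected controls.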

[8] = qHTS profiling for inhibitors of Plasmodium falciparum (3D7) proliferation (AID 743322);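 further: infected erythrocytes exposed to compound for 72 h before lysis; 100% = DMSO vehicle wells and 0% = 0.29 µM artemisinin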; settings: P. falciparum 3D7 proliferation; at 28.7 µM (top of the series)
In short: as §1

[9] = qHTS profiling for inhibitors of Plasmodium falciparum (HB3) proliferation (AID 743324; active means well fitted curve in the direction sought with a large enough effect; an effect the other way counts as inactive or inconclusive;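 further: 100% = DMSO vehicle wells and 0% = artemisinin-treated control wells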); settings: Plasmodium falciparum HB3 blood-stage proliferation; at 28.7 µM (top of the series)
In short: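 P. falciparum HB3 grown in erythrocytes (0.3% parasitemia, 2.5% hematocrit final) with compound for 72 h at 37 C, 5% CO2. Parasite DNA detected by SYBR Green after saponin/triton lysis overnight; normalized to 0.29 uM artemisinin and DMSO.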

SMILES	parasite growth, % of DMSO control [1]	parasite growth remaining, % of DMSO control (lower = more inhibition) [2]	parasite growth, % of control (lower = inhibition) [3]	growth, % of control [4]	cell viability, % of control (lower = more cytotoxic) [5]	viability (% of control) [6] [%]	Potency [7]	remaining parasite growth % (stronger effect = lower value) [8]	remaining proliferation (% of control), lower = more inhibition [9]
CC=CC[C@@H](C)C(=O)[C@H]1C(=O)N[C@@H](C(C)C)C(=O)N(C)CC(=O)N(C)[C@@H](CC(C)C)C(=O)N[C@@H](C(C)C)C(=O)N(C)[C@@H](CC(C)C)C(=O)N[C@@H](C)C(=O)N[C@H](C)C(=O)N(C)[C@@H](CC(C)C)C(=O)N(C)[C@@H](CC(C)C)C(=O)N(C)[C@@H](C(C)C)C(=O)N1C	90.9%	93.4%	107%	103%	62.3%				
CCNc1cc(NC2CCC(O)CC2)nc(Nc2ccc3c(ccn3Cc3ccccc3)c2)n1 (stereo unspecified)	4.9%	6.69%	15.2%	9.27%		2.13	inactive		
O=c1cc(-c2ccccc2)oc2cc(O)c(O)c(O)c12	7.41%	24.2%	28.3%	6.52%		91.7			
CCCCCNC(=O)N1CCC(CN(Cc2ccc(Cl)cc2)Cc2ccc([N+](=O)[O-])s2)C1 (stereo unspecified)	60.8%	25.2%	30.3%	55.8%		44.4			
O=c1cc(-c2cccc3c2Sc2ccccc2S3)oc(N2CCOCC2)c1	64.9%	90.2%	61.1%	39.5%	22.3%				
CC(C)[C@H](CO)Nc1nc(Nc2ccc(C(=O)O)c(Cl)c2)c2ncn(C(C)C)c2n1	29.4%	51%		18.3%		5.62		41.8%	28.6%
O=C(O)c1cc(O)c2c(c1)C(=O)c1cccc(O)c1C2=O	62.1% [at 57.5 µM]	73.9% [at 57.5 µM]	43.2% [at 57.5 µM]	44.1% [at 57.5 µM]	168% [at 92.2 µM]				
CNC(=O)c1ccc2cc(C3(O)CCn4cncc43)ccc2c1 (stereo unspecified)	84.5%	86.6%	74.8%	55%		94.8	inactive		
c1cc(-c2sc(-c3ccncc3)c(-c3ccncc3)c2-c2ccncc2)ccn1	8.84%	81.7%	19.1%	3.72%		79.1	inactive		
CO[C@H]1C[C@@H]2CC[C@@H](C)[C@@](O)(O2)C(=O)C(=O)N2CCCC[C@@H]2C(=O)O[C@H]([C@H](C)C[C@@H]2CC[C@H](OP(C)(C)=O)[C@H](OC)C2)CC(=O)[C@H](C)C=C(C)[C@@H](O)[C@@H](OC)C(=O)[C@H](C)C[C@H](C)C=CC=CC=C1C	4.92%	6.6%	9.19%	8.46%		5.8	inactive		
O=C(Nc1c(Cl)cncc1Cl)c1ccc(OC(F)F)c(OCC2CC2)c1	109%	100%		100%		105	inactive		
O=c1c(O)c(-c2ccc(O)cc2)oc2cc(O)cc(O)c12	24.5%	97.3%	27.5%	19.7%		13.1			
O=C(Nc1ccccc1-c1cn2c(CN3CCNCC3)csc2n1)c1cnc2ccccc2n1	5.22%	5.73%	12.5%	3.22%		1.48		-2.01% and -0.108%	-2.58% and -1.42%
CN(C)Cc1ccc(-c2nc3cccc4c3n2CCNC4=O)cc1	64%	100%	73.5%	97%		4.01		86.1%	94%
Cc1ccc(C(C)(O)c2nc3ccccc3s2)c(C)c1 (stereo unspecified)	61.8%	90.2%	88.7%	95.9%		6.97	inactive		
CN1[C@@H]2CCC[C@@H]1CC(NC(=O)c1nn(C)c3ccccc13)C2 (stereo partly specified)						105			
Cn1cc(C=C2C(=O)Nc3cccnc32)c2ccccc21	42.6%	82.2%		2.02%		63.5	inactive		
CN(C)Cc1cccc(N=C(c2ccccc2)c2c(O)[nH]c3cc(C(=O)N(C)C)ccc23)c1	16.4%	30.5%		36.3%		6.94	inactive		
COc1ccc(-c2cc(=O)c3c(O)cc(O)cc3o2)cc1O	30.9%	44.4%		67.5%		16.3	18.7 µM (active)		
Cc1c(NC(=O)c2ccc(C(C)(C)C)cc2)cccc1-c1cn(C)c(=O)c(Nc2ccc(C(=O)N3CCOCC3)cc2)n1	5.68%	6.89%	10.1%	5.53%		42.2			
O=C1c2c(O)cc(O)cc2O[C@H](c2cc(O)c(O)c(O)c2)[C@H]1O	85.4%	85.1%	78.7%	102%		123			
